Among the data in ChEMBL document CHEMBL4513216, “Probing the Open Global Health Chemical Diversity Library for Multistage-Active Starting Points for Next-Generation Antimalarials” (ACS Infect Dis, 2020) are INHIBITION values, retold here.

Out of some 65,000 compounds screened, about 2,100 (3.2%) showed an effect of 50% or more. The median lay at about -52%. For the sample, strong results were picked, then their nearest neighbours and some compounds at random.

For the experiment, the system named is Plasmodium falciparum. The experiment can be described thus: Screen against P. falciparum Asexual Blood Stage (ABS), at 5uM. In kind it is functional, Dd2. Conditions: tested at 5 uM.
Regarding `O=C(C1CC1)N1CCC2(COCc3cnc(N4CCOCC4)nc32)C1` (stereo not drawn), the INHIBITION was -76.2%. Turning to `CN(C)c1ccnc(N2CCC(NCCOc3ccccc3)CC2)n1`, the INHIBITION worked out at 61.5%. As for `Cc1cccc(N2CC3(CCN(Cc4nccn4C)C3)CC2=O)c1` (stereo not drawn), the INHIBITION was -54.9%. Regarding `CC(NCCCN1CCCC1=O)c1ccc(F)cc1N(C)C` (stereo not drawn), the INHIBITION was -24.45%. To `CCOc1ccc(N2CCCN=C2NC(=O)c2cccc(C)c2)cc1` belongs -77.5%; to `COCC(=O)N1Cc2ccnn2CC(COCCN(C)C)C1` (stereo not drawn), -13.6%; to `Cc1cc(=O)n2nc(Oc3cccc(I)c3)sc2n1`, 56.4%.

In the case of `CN(C)CC1(O)CCN(S(=O)(=O)c2ccc(F)cc2)C1` (stereo not drawn), the INHIBITION is given as 36.6%. `COc1ccc(F)cc1CN1CCCC(c2cc(C(N)=O)[nH]n2)C1` (stereo not drawn): the INHIBITION is reported as -14.1%. As to `CCc1cc(N2C[C@H](C3CC3)[C@@H](N)C2)nc(N2CCCC2)n1`, the INHIBITION is 69.6%. Turning to `CC1CCN(CCCNS(=O)(=O)Cc2ccccc2F)CC1`, the INHIBITION is recorded as 28.5%.

For `CCC(CN1CCCCC1)NC(=O)C1(c2ccc(F)cc2)CC1` (stereo not drawn), the INHIBITION is 70%. Consider `COC(=O)c1cccc(S(=O)(=O)NCC(c2ccco2)N2CCCC2)c1` (stereo not drawn), for which the INHIBITION is listed as 19.7%. In the case of `O=S(=O)(c1ccc(-c2cnco2)cc1)N1CCCC(O)(CO)CC1` (stereo not drawn) it was -40.8%; in that of `CN1CCS(=O)(=O)[C@@H]2CCN(C(=O)c3ccccc3)CC[C@@H]21`, -102%. As for `Cc1cccn2c(CC(=O)N3CCC(CCn4cccn4)CC3)cnc12`, the INHIBITION worked out at -1.65%. Regarding `Cc1ccc2c(c1)CN(C(=O)c1ccccc1F)C(CN(C)C)CO2` (stereo not drawn), the INHIBITION is recorded as 50.4%. Take `Cc1nc(COC[C@H]2CCC[C@@]23CN(C(C)C)CCO3)cs1`: the INHIBITION was 51.9%. For `COc1ccc(C(O)CN2CC(n3cc(C)cn3)C2)cc1` (stereo not drawn), the INHIBITION is reported as 22%. Turning to `OCc1ccccc1CNCC1CNc2ccnn2C1` (stereo not drawn), the INHIBITION is listed as 2.15%. In the case of `CC(C)c1nccc(CN2CCCC(O)(CN3CCCC3)C2)n1` (stereo not drawn) it was -69.7%; in that of `OC(CN1CCN(CC2CCCCC2)CC1)c1ccccc1` (stereo not drawn), 3.94%. Consider `COc1cccc(CN2CCCCCC2c2cccc(C)c2)c1O` (stereo not drawn), for which the INHIBITION is 57.5%. In the case of `Cc1cc(Oc2ccccc2)nc(C2CCCCN2)n1` (stereo not drawn), the INHIBITION is -17.4%. As for `CN(C)CCO[C@@H]1CC[C@H]2[C@H]1OCCN2C(=O)c1ccnnc1`, the INHIBITION is given as -24.7%.

Take `CS(=O)(=O)C1CCN(S(=O)(=O)Cc2cccc(F)c2)CC1`: the INHIBITION was -89.8%.

Regarding `CC(C)CN1C(=O)C[C@@H]2[C@@H]1CCN2Cc1cccc(C#N)c1`, the INHIBITION is -105%.

For `NC(=O)CCNC(=O)NCC1(c2ccccc2Cl)CCC1`, the INHIBITION is -18.5%. In the case of `Cc1nc(C)c(C(=O)N2C[C@@H](C(=O)O)[C@H](C3CC3)C2)s1`, the INHIBITION is -75.7%. `CN(C)C(=O)CN1CCCC2(CCN(c3ccsc3)C2=O)C1` (stereo not drawn): the INHIBITION was -78.3%. For the compound `CCc1nnc2n1CCN(CC(=O)N1CCc3ccccc3C1)C2`, the INHIBITION is -13.9%. To `Cc1nc(-c2ccc(Cl)cc2)n(CC(=O)NC(C)C)c(=O)c1CCO` belongs -186%; to `Cc1ccc(CN2Cc3nccn3CC(Cn3cccn3)C2)s1` (stereo not drawn), -26.9%; to `Cc1noc(C)c1-c1cccc(C2CCN(S(=O)(=O)N(C)C)CC2)n1`, -81.4%.

`O=C(NCC(F)F)c1ccc(S(=O)(=O)NCCc2ccncc2)cc1`: the INHIBITION is 16.5%. `Cc1cc(C)n(C2CN(CC(O)c3ccc(C(F)(F)F)cc3)C2)n1` (stereo not drawn): the INHIBITION stood at 65.4%. Regarding `CCC(C)N(Cc1cccnc1)C(=O)c1ccc(F)c(O)c1` (stereo not drawn), the INHIBITION is -68.4%.

For the compound `CN(Cc1ccncc1)Cc1nccn1Cc1ccccc1`, the INHIBITION was -37.9%. As for `O=C(NCCN1CCCCC1)c1cccc(Cl)c1Cl`, the INHIBITION was 50.5%. For `Cc1nnc(N2C[C@H]3OCC[C@H]3[C@H](C(=O)NCC3CC3)C2)s1`, the INHIBITION was 4.38%. To `N#Cc1ccc(CNCCS(=O)(=O)N2CCc3ccccc32)cc1` belongs -57.5%. Regarding `CC(=O)N1CCC(c2n[nH]cc2-c2ccnc(N)c2)C1` (stereo not drawn), the INHIBITION is -13.8%.

As for `CN(C)CC(C)(C)Cn1cnc(-c2ccccc2)c1-c1ncc[nH]1`, the INHIBITION is given as -81.8%. In the case of `O=C(Nc1cccc(Cl)c1)c1nn(C2CCS(=O)(=O)C2)c2c1CCCC2` (stereo not drawn), the INHIBITION is recorded as 25.4%.

For `CC1(C)CC(N(Cc2ccccc2)Cc2cccnc2)CC(C)(C)N1`, the INHIBITION was 54.6%. For the compound `COc1ccc(Oc2cccc(C#N)n2)cc1CN1CCCC1`, the INHIBITION was -20.2%. In the case of `CN(C)c1nc(N2CCCC2)nc2c1CCN(Cc1nccn1C)CC2`, the INHIBITION is on record as 7.51%. Take `c1ccc(N2CCCC2)c(NCc2ccncc2)c1`: the INHIBITION worked out at -27.2%. In the case of `Cc1ccc(O)c(CN(CCCn2ccnc2)Cc2ccc(C)s2)c1` it was 43%; in that of `COCCN1C[C@@H]2[C@@H](OC)CCN(Cc3ccsc3)[C@@H]2C1`, 66.7%. Consider `Cc1nnc(CN2C[C@@H]3CC[C@H]2CN(C2Cc4ccccc4C2)C3)o1`, for which the INHIBITION is given as 38.4%. To `Cc1noc(C)c1CN(C)CCC(=O)N1CCc2sccc2C1` belongs -54.3%; to `Cc1ccc(N2CC[C@@H]3[C@@H]2CCN3C(=O)Cc2ccsc2)nn1`, -93.9%.
